D1 antagonist = Antagonist of Human D 1 Dopamine Receptor: qHTS | D(1A) dopamine receptor (Homo sapiens), P21728 | HEK293 TREx D1 cells, calcium flux, dopamine EC80; active compounds read low | activity change, negative = inhibition, % at 10 µM | actives 3.2% (n = 360,000) | AID 504652, 2011; in the data active = activity change below about -30%
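Kinetic fluorescence of a calcium dye serves as the read-out. D1-expressing Hek293 Trex cells, induced overnight at 30 C, are exposed to compound for 180 s before an EC80 dopamine addition, then read 180 s further.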
D1 PAM = Potentiators of Human D1 Dopamine Receptor: qHTS | actives 0.036% (n = 360,000) | D(1A) dopamine receptor (Homo sapiens), P21728 | potentiation, % at 10 µM | HEK293 TREx D1 cells, calcium flux, dopamine EC20 potentiation | AID 504651, 2011; in the data active = potentiation above about 30%
DRD3 antagonist = qHTS of D3 Dopamine Receptor Antagonist: qHTS; D3R cells, DiscoveRx beta-arrestin luminescence, antagonist mode; active compounds read low; max response, negative = inhibition, %; actives 2.5% (n = 360,000); AID 652054, 2013; in the data active = max response below about -50%; inconclusive = no clear call, values can overlap the other calls
Target sequence (P35462 whole entry, looked up): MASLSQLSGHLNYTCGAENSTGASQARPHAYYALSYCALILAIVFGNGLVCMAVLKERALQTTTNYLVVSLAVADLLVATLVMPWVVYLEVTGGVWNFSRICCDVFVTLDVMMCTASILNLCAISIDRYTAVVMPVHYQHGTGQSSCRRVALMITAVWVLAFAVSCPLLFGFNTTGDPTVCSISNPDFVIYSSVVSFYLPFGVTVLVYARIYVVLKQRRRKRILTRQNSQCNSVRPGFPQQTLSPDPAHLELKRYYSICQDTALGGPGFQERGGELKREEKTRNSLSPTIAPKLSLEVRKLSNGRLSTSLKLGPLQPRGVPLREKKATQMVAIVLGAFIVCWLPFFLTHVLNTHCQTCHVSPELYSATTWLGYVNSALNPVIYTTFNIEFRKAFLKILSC
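Cells expressing the human receptor were seeded at 1500 cells/well, incubated overnight at 37 degrees C in 5% CO2, then exposed to library compounds with dopamine controls for 90 minutes at 37 degrees C before luminescent detection.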
D3 ag = qHTS of D3 Dopamine Receptor Agonist: qHTS | D(3) dopamine receptor (Homo sapiens), P35462 | actives 0.58% (n = 410,000) | max activation, % | D3R DiscoveRx beta-arrestin cells, luminescence, 90 min; in the data active = max activation above about 30%
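Agonist-mode cell screen: cells plated at 1500/well and incubated overnight at 37 °C, then exposed to library compounds for 90 min at 37 °C. Detection reagent was added for 30–60 min at room temperature, and luminescence was read.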
D1 ag = Allosteric Agonists of the Human D1 Dopamine Receptor: qHTS | activation, % at 2 µM | HEK293 T-REx D1 cells, calcium flux, agonist mode | actives 1% (n = 360,000) | D(1A) dopamine receptor (Homo sapiens), P21728 | AID 504660, 2011; in the data active = activation above about 30%
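Tetracycline-induced HEK293 TREx D1 cells, force-coupled to calcium signalling, were dye-loaded with a no-wash calcium kit. Compound was pin-added after a 10 s baseline. Fluorescence was read kinetically at 1 cycle/s for 180 s, with calcium rises flagged as agonism.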
Hits are given with their value; . = inactive; ? = inconclusive; / = not tested or not shown; ! = not active in a repeat. An excerpt weighted towards active compounds, which were near 6% of everything screened.

SMILES	D1 antagonist	D1 PAM	DRD3 antagonist	D3 ag	D1 ag
O=C(N1CCc2cc([S+](=O)([O-])N3CCN([S+](=O)([O-])c4c(F)cccc4F)CC3)ccc2C1)C(F)(F)F	.	.	/	/	.
COc1ccc(OC)c(NC(=O)CCCc2nnc3n(C(C)C)c(=O)c4sccc4n23)c1	.	.	/	.	.
COc1cc(OC)c(OC)cc1CN1CCc2nc(Nc3ccc4c(c3)OCCO4)ncc2C1	.	.	/	.	.
Cc1oc2cc(OCC(=O)O)ccc2c(=O)c1Oc1ccccc1	.	.	.	.	.
Cc1nc2ccc(S(=O)(=O)N(CC(=O)Nc3ccc(F)cc3F)Cc3ccccc3)cc2s1	.	.	/	.	.
Cc1cc(C)n2cc(CSc3ccc(Cl)cc3)nc2n1	.	.	.	.	.
COc1ccc(C2/C(=C(/O)c3ccccc3)C(=O)C(=O)N2c2ccccn2)c(OC)c1 (stereo not drawn)	.	.	.	.	.
COC(=O)c1[nH]c2ccccc2c1NC(=O)Oc1ccccc1	.	.	-52	.	.
Fc1ccccc1N1CCN(CCCNc2ccc3nncn3n2)CC1	.	/	-61.2	46.0	.
Cc1ccc(C(=O)CSc2nc(-c3ccccc3)ccc2C#N)cc1	.	.	.	.	35.9
C=CCn1c(COc2ccc(OC)cc2)nc2ccccc21	-34.8	.	.	.	.
CCOC(=O)c1cc(-c2ccc(OC)cc2)n(CCC(=O)NC2CCCCC2)c1C	.	.	/	.	.
N#CC1=C(N)C(C#N)(C#N)C(c2cccnc2)C2CCCC=C12 (stereo not drawn)	-30	.	/	/	.
CCCN1CCC(C(=O)NC(c2ccc(Cl)cc2)c2ccsc2)CC1 (stereo not drawn)	/	/	-56	.	/
COc1ccc([N+](=O)[O-])cc1NC(=O)CCN1CCN(c2ccccc2)CC1	.	.	.	75.2	.
Cc1ccc(CCNC(=O)CCS(=O)(=O)c2cc3c(cc2C)NC(=O)CO3)cc1	-86.0!	.	.	.	.
COC(=O)C(NC(=O)c1ccccc1C)(Nc1ncc(S(=O)(=O)c2ccc([N+](=O)[O-])cc2)s1)C(F)(F)F (stereo not drawn)	.	.	-77	.	.
Cc1ccc(Nc2cc(C)nc3nncn23)c(C)c1	.	.	/	.	.
O=C(COC(=O)c1ccccc1C(=O)c1ccc(Cl)c([N+](=O)[O-])c1)NC1CCCCCC1	-34.5	.	?	.	.
COC(=O)c1ccc2c(c1)C(=O)/C(=C/c1ccc(C)cc1)O2	.	.	.	.	.
COc1cc(C)nc(NS(=O)(=O)c2ccccc2)n1	-37	.	.	.	.
CCC1CN(C(=O)N2CCC(C(=O)NCc3cccc(F)c3)CC2)c2cc(C)ccc2O1 (stereo not drawn)	.	.	/	.	.
COc1ccc(NC(=O)c2sc3nc(C)c(C(=O)Nc4ccc(C)cc4C)c(-c4ccccc4Cl)c3c2N)cc1	.	.	/	.	.
CC1CCN(CCOc2ccccc2-c2ccccc2)CC1	.	.	?	.	.
COC(=O)c1c(NC(=O)/C=C/c2ccco2)sc2c1CCC2	.	.	.	.	.
SMILES	D1 antagonist	D1 PAM	DRD3 antagonist	D3 ag	D1 ag
CCOC(=O)N1CCN(CC(=O)Nc2c(C(=O)OC)[nH]c3ccccc23)CC1	.	.	.	.	.
CCN(CC)C(=O)COc1ccc(N(C)S(=O)(=O)c2ccc(NC(C)=O)cc2)cc1	-38	.	.	.	.
COc1ccc(NC2=Nc3ccccc3N[C@@]23C[C@H]2CCCC(=O)N4CC[C@@H](C3)[C@@H]24)cc1	/	/	-68	.	/
CC1(Oc2cnc(Cl)c3ccccc23)CCN(Cc2ccc(-c3ccccn3)cc2)C1 (stereo not drawn)	/	/	.	.	/
COc1ccc(CCNC(=O)Cn2cc(C(=O)c3ccc(Cl)cc3)c(=O)c3ccc(C)nc32)cc1OC	.	.	/	.	.
COC(=O)N/N=C/c1ccccc1	.	.	.	42.0	.
CCCCN(C)C(=O)c1ccc2c(c1)N(Cc1cccc(F)c1)C(=O)c1ccccc1S2	.	.	/	.	.
C/C(=N\OCC(=O)OCC(=O)Nc1cc(S(C)(=O)=O)ccc1Cl)c1ccc2c(c1)OCO2	.	.	.	.	.
CC[n+]1ccc2cc(OC)c(OC)cc2c1Cc1ccc(OC)c(OC)c1	-49	.	.	.	.
N=c1n(CCN2CCCCC2)c2ccccc2n1CC(O)COc1ccccc1 (stereo not drawn)	.	.	.	.	.
COc1ccc(CCNC(=O)COC(=O)CSc2ccc([N+](=O)[O-])cc2)cc1OC	-45	.	.	.	.
COc1ccc(C)cc1NC(=O)c1cc2c(=O)n(Cc3cccnc3)ccc2nc1C	.	.	/	.	.
O=C(CNc1cc(S(=O)(=O)N2CCCC2)ccc1OCC(F)(F)F)Nc1ccc(SC(F)F)cc1	-51	.	.	.	.
CCOC(=O)c1ccc(NS(=O)(=O)c2ccc3c(c2)CCN3C(=O)CC)cc1	.	.	/	.	.
COc1ccc(Cn2c(SCc3ccc(C(=O)NCc4cccs4)cc3)nc3ccncc32)cc1	.	.	/	.	.
CCOc1ccccc1C1c2[nH]c3ccccc3c2C[C@H]2C(=O)N(C3CCN(Cc4ccccc4)CC3)CC(=O)N12 (stereo partly drawn)	.	.	-105	.	.
COc1cc2c(=O)c(S(=O)(=O)c3ccccc3)cn(CC(=O)Nc3ccccc3C)c2cc1OC	.	.	/	.	.
COc1ccccc1C(=O)N/C(=C\c1cn(S(=O)(=O)N(C)C)c2ccccc12)C(=O)NCCCn1ccnc1	.	.	/	.	.
O=C(Nc1c(-c2ccc3c(c2)OCO3)[nH][nH]c1=O)c1ccc2c(c1)OCO2	/	/	-77.7	.	/
C/C(=N\NC(=O)CSCc1ccccc1Cl)c1cc(O)ccc1O	-37	.	.	.	.
COc1cc(C2CC(=O)N(Cc3ccc(F)cc3)c3ccccc3S2)cc(OC)c1OC (stereo not drawn)	.	.	/	.	.
CCn1cc(C(=O)NCc2ccc(F)cc2)c(=O)c2cc(S(=O)(=O)N(C)C)ccc21	.	.	/	.	.
Cc1cc(NC(=O)CCN2CCC(C)CC2)ccc1Br	.	.	-106	.	.
O=C1c2ccccc2C(=O)N1CCCCc1cn(C[C@H]2CC[C@@H]([C@@H]3CC[C@H](Cn4cc(CCCCN5C(=O)c6ccccc6C5=O)nn4)O3)O2)nn1	/	/	.	51.0	/
O=C1/C(=C/c2ccc(O)cc2)SC(=S)N1CC1CCCO1 (stereo not drawn)	.	.	.	.	49
COc1cccc(CNC(=O)CCC2CCCN(C(=O)c3ccc(C)nc3)C2)c1 (stereo not drawn)	.	.	.	.	.

Assay outcomes (PubChem BioAssay)
